Assay results published in PubChem BioAssay (EPA / NIEHS).
Records with an inconclusive call do not appear. Calls of active or inactive are those of the source. Rule for the calls: active = hit-call score of the fitted dose curve at least 0.9, where 1 is the maximum; inconclusive = response in the unintended direction; inactive = score below 0.9.

Columns and labels:
[1] = target: zebrafish Thyroid Hormone Receptor beta (TRb), thrb (gene 30607) (UniProt Q9PVE4); assay: ATG_zfTRb_XSP1: Attagene TRANS-FACTORIAL Multi-Species (XSP1) HepG2 Assay for zebrafish Thyroid Hormone Receptor beta (TRb) (AID 2283809)
Sequence of zebrafish Thyroid Hormone Receptor beta (TRb), thrb (gene 30607) (Q9PVE4 whole entry, looked up, the tested form may be a part): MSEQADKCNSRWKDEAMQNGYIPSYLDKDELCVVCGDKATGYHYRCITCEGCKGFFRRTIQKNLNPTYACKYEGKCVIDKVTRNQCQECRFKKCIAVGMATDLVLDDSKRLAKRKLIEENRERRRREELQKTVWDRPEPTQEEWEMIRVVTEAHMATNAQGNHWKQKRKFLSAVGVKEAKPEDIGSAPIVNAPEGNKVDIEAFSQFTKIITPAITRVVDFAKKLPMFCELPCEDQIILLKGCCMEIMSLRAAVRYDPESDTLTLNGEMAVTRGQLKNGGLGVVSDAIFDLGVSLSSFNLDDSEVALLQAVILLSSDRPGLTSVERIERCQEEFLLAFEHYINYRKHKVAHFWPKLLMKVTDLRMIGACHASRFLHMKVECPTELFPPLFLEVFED
Outline: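 HepG2 cells transiently transfected with multiplexed GAL4-UAS reporter units expressing chimeric zebrafish TRb–Gal4. Dosed 24 h with 3 nM 6-alpha-fluorotestosterone present; reporter mRNA measured by RT-PCR, HpaI digestion and capillary electrophoresis; gain of signal versus DMSO.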

[2] = ATG_M_06_XSP2: Attagene TRANS-FACTORIAL Multi-Species (XSP2) HepG2 Assay for M06 Transcription Factor (Internal Marker) (AID 2283811);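 note: hits are increases in signal above the DMSO baseline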
Outline: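 HepG2 cells transiently transfected with GAL4-UAS multiple reporter units, medium containing 3 nM 6-alpha-fluorotestosterone and 1.5 nM norgestrel; reporter mRNA measured 24 hours post-dosing by RT-PCR and capillary electrophoresis. Internal background marker, gain of signal vs DMSO.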

[3] = system: turtle Estrogen Receptor (ERa), gene 101933533; assay: ATG_trERa_XSP2: Attagene TRANS-FACTORIAL Multi-Species (XSP2) HepG2 Assay for turtle Estrogen Receptor (ERa) (AID 2283812);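 note: human HepG2 liver cells transiently expressing turtle ERa-Gal4 chimeric receptor; actives raise reporter signal above DMSO so AC50 reflects agonist activity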
Outline: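 HepG2 cells transiently transfected with GAL4-UAS reporter units expressing turtle ERa-Gal4 chimera. Reporter mRNA measured after 24 h dosing by RT-PCR, fluorescent labelling and capillary electrophoresis; gain of signal fitted versus DMSO.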

[4] = target: Estrogen receptor beta (Homo sapiens) (UniProt Q92731); assay: ATG_hERb_XSP2: Attagene TRANS-FACTORIAL Multi-Species (XSP2) HepG2 Assay for human Estrogen Receptor (ERb) (AID 2283813);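 note: actives raise reporter mRNA above DMSO so AC50 reflects agonist induction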
Sequence of Estrogen receptor beta (Homo sapiens) (Q92731 whole entry, looked up, the tested form may be a part): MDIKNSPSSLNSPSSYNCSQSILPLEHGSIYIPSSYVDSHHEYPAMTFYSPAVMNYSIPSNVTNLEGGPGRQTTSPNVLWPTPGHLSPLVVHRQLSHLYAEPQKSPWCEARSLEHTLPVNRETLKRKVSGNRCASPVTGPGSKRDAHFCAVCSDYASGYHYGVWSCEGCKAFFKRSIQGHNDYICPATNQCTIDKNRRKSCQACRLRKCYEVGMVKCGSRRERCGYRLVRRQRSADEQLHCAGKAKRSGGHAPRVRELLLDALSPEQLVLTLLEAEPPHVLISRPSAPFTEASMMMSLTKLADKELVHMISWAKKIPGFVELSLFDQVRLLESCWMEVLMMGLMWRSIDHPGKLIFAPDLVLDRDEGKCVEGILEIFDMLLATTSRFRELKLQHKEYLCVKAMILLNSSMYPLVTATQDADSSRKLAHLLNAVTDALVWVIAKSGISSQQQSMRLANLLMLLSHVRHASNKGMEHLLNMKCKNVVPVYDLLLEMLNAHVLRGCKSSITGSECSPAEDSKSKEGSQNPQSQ
Outline: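 HepG2 cells transiently transfected with GAL4-UAS reporter units and chimeric human ERb-Gal4, 24 h exposure. Reporter mRNA quantified by RT-PCR with FAM labelling, HpaI digestion and capillary electrophoresis; gain of signal versus DMSO.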

[5] = system: turtle Androgen Receptor (AR), gene 101947425; assay: ATG_trAR_XSP2: Attagene TRANS-FACTORIAL Multi-Species (XSP2) HepG2 Assay for turtle Androgen Receptor (AR) (AID 2283815);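 for AC50: potency for gain of reporter signal meaning activation above DMSO baseline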
Outline: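 HepG2 cells transiently transfected with GAL4-UAS reporter units for chimeric NR-Gal4 receptors; 24 h dosing in presence of 3 nM 6-alpha-fluorotestosterone and 1.5 nM norgestrel. Reporter mRNA by RT-PCR and capillary electrophoresis, gain of signal versus DMSO.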

[6] = target: chicken Estrogen Receptor (ERa), ESR1 (gene 396099) (UniProt P06212); assay: ATG_chERa_XSP2: Attagene TRANS-FACTORIAL Multi-Species (XSP2) HepG2 Assay for chicken Estrogen Receptor (ERa) (AID 2283817);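 note: actives raise reporter signal above DMSO so AC50 reflects ER activation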
Sequence of chicken Estrogen Receptor (ERa), ESR1 (gene 396099) (P06212 whole entry, looked up, the tested form may be a part): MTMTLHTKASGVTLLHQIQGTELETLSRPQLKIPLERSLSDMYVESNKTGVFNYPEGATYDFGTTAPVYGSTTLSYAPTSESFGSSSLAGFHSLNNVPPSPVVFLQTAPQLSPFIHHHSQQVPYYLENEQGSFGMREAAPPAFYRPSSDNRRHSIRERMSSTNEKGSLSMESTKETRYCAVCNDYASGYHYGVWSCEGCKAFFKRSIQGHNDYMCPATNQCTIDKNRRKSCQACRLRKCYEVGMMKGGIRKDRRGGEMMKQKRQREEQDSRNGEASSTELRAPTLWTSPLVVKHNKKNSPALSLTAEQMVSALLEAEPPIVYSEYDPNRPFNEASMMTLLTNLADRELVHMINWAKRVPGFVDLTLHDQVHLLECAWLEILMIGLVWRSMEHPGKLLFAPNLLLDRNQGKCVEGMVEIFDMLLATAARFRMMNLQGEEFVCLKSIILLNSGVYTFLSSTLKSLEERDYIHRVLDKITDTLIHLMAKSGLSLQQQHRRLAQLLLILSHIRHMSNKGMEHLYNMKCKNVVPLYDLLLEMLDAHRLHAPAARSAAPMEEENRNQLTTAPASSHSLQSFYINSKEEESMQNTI
Outline: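 Transiently transfected HepG2 cells expressing chimeric chicken ERa-GAL4 reporter units, dosed 24 h with 3 nM 6-alpha-fluorotestosterone and 1.5 nM norgestrel present. Reporter mRNA measured by RT-PCR and capillary electrophoresis; gain-of-signal fitted relative to DMSO.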

[7] = target: human Thyroid hormone Receptor beta (TRb), THRB (gene 7068) (UniProt P10828); assay: ATG_hTRb_XSP1: Attagene TRANS-FACTORIAL Multi-Species (XSP1) HepG2 Assay for human Thyroid hormone Receptor beta (TRb) (AID 2283808)
Sequence of human Thyroid hormone Receptor beta (TRb), THRB (gene 7068) (P10828 whole entry, looked up, the tested form may be a part): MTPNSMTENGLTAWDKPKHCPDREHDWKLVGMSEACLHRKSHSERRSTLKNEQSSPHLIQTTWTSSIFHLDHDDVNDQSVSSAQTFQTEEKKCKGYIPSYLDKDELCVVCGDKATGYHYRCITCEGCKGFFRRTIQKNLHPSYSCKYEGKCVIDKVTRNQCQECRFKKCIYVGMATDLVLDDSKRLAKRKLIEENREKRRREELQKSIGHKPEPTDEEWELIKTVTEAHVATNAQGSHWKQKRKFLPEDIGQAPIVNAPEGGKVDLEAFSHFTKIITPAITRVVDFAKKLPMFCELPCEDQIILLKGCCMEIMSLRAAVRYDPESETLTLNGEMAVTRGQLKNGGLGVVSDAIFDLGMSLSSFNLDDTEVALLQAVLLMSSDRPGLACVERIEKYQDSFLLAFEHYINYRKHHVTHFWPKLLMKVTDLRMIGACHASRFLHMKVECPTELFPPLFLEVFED
Outline: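 HepG2 cells transiently transfected with reporter units driving GAL4-UAS reporters for chimeric NR-Gal4 proteins; 24 h chemical exposure with 3 nM 6-alpha-fluorotestosterone present. Reporter mRNA quantified by RT-PCR and capillary electrophoresis, gain of signal versus DMSO.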

[8] = ATG_XTT_Cytotoxicity_XSP1: Cytotoxicity Assessment in the Attagene TRANS-FACTORIAL Multi-Species (XSP1) HepG2 Assay (AID 2283810)
Outline: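 XTT viability readout taken at 24 hours post-dosing in HepG2 liver cells co-treated with 3 nM 6-alpha-fluorotestosterone. Signal loss relative to DMSO controls reflects cytotoxicity.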

[9] = target: GAL4 Transcription Factor (Internal Marker), GAL4 (gene 855828) (UniProt P04386); assay: ATG_GAL4_XSP2: Attagene TRANS-FACTORIAL Multi-Species (XSP2) HepG2 Assay for GAL4 Transcription Factor (Internal Marker) (AID 2283814);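 note: GAL4 reporter mRNA background control in MRTU transfected cells not a receptor target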
Sequence of GAL4 Transcription Factor (Internal Marker), GAL4 (gene 855828) (P04386 whole entry, looked up, the tested form may be a part): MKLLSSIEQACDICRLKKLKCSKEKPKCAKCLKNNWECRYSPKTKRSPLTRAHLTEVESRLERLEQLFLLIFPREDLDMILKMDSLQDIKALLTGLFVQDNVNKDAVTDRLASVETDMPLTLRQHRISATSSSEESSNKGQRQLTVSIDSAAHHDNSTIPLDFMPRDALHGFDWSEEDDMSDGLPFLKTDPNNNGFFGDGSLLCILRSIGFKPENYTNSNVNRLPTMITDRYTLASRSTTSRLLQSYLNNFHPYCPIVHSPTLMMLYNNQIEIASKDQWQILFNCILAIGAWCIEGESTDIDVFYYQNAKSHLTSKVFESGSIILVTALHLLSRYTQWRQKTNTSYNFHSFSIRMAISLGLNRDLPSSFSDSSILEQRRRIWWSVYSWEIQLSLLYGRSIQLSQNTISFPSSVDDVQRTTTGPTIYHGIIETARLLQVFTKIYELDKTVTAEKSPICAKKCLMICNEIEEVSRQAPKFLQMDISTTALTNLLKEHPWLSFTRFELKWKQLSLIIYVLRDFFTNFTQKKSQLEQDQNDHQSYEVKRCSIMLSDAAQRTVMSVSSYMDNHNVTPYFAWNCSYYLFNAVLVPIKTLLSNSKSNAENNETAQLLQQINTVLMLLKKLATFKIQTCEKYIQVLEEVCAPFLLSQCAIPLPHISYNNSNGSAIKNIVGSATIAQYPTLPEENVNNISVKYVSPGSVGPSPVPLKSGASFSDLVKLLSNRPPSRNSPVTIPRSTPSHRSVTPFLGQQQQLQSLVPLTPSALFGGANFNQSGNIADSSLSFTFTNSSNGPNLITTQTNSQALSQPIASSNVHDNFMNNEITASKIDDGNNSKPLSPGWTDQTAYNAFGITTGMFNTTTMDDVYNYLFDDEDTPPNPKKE
Outline: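 HepG2 cells transiently transfected with GAL4-UAS reporter units, stimulated with 3 nM 6-alpha-fluorotestosterone plus 1.5 nM norgestrel, dosed 24 h. Reporter mRNA by RT-PCR/capillary electrophoresis; gain-of-signal fit versus DMSO, background control.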

[10] = target: zebrafish Estrogen Receptor (ER1), esr1 (gene 259252) (UniProt P57717); assay: ATG_zfER1_XSP2: Attagene TRANS-FACTORIAL Multi-Species (XSP2) HepG2 Assay for zebrafish Estrogen Receptor (ER1) (AID 2283816)
Sequence of zebrafish Estrogen Receptor (ER1), esr1 (gene 259252) (P57717 whole entry, looked up, the tested form may be a part): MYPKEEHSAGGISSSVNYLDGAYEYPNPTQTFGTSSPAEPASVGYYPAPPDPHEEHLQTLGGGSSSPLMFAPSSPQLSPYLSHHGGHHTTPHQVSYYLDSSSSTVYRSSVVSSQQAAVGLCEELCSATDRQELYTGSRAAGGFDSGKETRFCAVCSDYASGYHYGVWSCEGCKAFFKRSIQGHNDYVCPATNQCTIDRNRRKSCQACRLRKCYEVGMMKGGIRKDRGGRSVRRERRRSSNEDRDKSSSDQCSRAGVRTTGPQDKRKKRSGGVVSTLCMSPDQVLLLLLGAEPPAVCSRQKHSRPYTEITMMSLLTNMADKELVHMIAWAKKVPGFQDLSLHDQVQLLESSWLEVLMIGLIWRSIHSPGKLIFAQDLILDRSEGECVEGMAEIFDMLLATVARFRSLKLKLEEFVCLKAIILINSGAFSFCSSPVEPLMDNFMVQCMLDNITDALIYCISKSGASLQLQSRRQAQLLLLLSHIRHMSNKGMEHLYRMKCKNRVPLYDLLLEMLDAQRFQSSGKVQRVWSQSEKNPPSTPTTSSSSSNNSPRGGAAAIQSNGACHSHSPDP
Outline: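 HepG2 cells transiently transfected with a GAL4-UAS reporter and a chimeric zebrafish ER1-Gal4 construct, dosed 24 h. Reporter mRNA quantified by RT-PCR, labelling, HpaI digestion and capillary electrophoresis, relative to DMSO.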

Measured: AC50

COP(=S)(OC)Oc1nc(Cl)c(Cl)cc1Cl
inactive: [1] | [2] | [4]
active: [3] 55.8 µM | [5] 17.5 µM | [6] 35.3 µM

COc1ccc(C(c2ccc(OC)cc2)C(Cl)(Cl)Cl)cc1
active: [3] 8.99 µM | [6] 7.74 µM
not listed: [5] | [10]
inactive: all other assays above

COC(=O)N(OC)c1ccccc1COc1ccn(-c2ccc(Cl)cc2)n1
active: [7] 3.33 µM
not listed: [5]
inactive: all other assays above

CO/C=C(/C(=O)OC)c1ccccc1Oc1cc(Oc2ccccc2C#N)ncn1
inactive: [7] | [1] | [2] | [3]

CCCN(CCC)c1c([N+](=O)[O-])cc(S(N)(=O)=O)cc1[N+](=O)[O-]
active: [7] 9.26 µM | [1] 9.16 µM | [8] 161 µM
not listed: [5] | [9]
inactive: all other assays above

CCCCOC(=O)c1ccccc1C(=O)OCCCC
active: [3] 42.3 µM | [6] 23 µM
not listed: [2] | [5]
inactive: all other assays above

C=CC1(C)OC(=O)N(c2cc(Cl)cc(Cl)c2)C1=O (stereo not given)
active: [7] 67.6 µM | [1] 51.6 µM
inactive: [2] | [3] | [4] | [6]

CCCCNC(=O)OCC#CI
inactive: [7] | [2] | [4] | [10]
active: [8] 23.2 µM

CCOP(=S)(OCC)SCn1c(=O)oc2cc(Cl)ccc21
active: [1] 49.8 µM
not listed: [5]
inactive: all other assays above

C#CCOS(=O)OC1CCCCC1Oc1ccc(C(C)(C)C)cc1 (stereo not given)
not listed: [4] | [8]
inactive: all other assays above

CCCCC(CC)COC(=O)c1ccccc1C(=O)OCC(CC)CCCC (stereo not given)
active: [7] 100 µM | [1] 100 µM
inactive: [8] | [2]

CC(C)(C)c1ccc(CSc2cnn(C(C)(C)C)c(=O)c2Cl)cc1
not listed: [7]
inactive: all other assays above

CC(C)Oc1cc(-n2nc(C(C)(C)C)oc2=O)c(Cl)cc1Cl
active: [3] 100 µM | [4] 29.3 µM | [6] 100 µM
not listed: [5] | [7]
inactive: all other assays above

CON(C)C(=O)Nc1ccc(Cl)c(Cl)c1
inactive: [1] | [8] | [9] | [10] | [6]

CCCC1COC(Cn2cncn2)(c2ccc(Cl)cc2Cl)O1 (stereo not given)
active: [3] 64.2 µM | [6] 3.88 µM
inactive: [8] | [2] | [9] | [10]

OC(c1ccc(Cl)cc1)(c1cncnc1)c1ccccc1Cl (stereo not given)
inactive: [8] | [2] | [9]
active: [3] 1.49 µM | [4] 25.4 µM | [10] 25.9 µM | [6] 1.8 µM
